Measured values published in PubChem BioAssay AID624047 (National Center for Advancing Translational Sciences (NCATS), 2012).
Calls of active or inactive are those of the source. Calls follow the shape of the dose curve; as a rule, active = well fitted inhibition curve with a large enough effect; inactive = flat fitted curve, though single readings scatter.

These compounds were tested against Dual specificity protein kinase CLK1 (Homo sapiens) (UniProt P49759) (assay: Reaction Biology data for inhibitors of CLK1: Probe SAR). Conditions: Reaction Biology CLK1 kinase assay, 10 uM ATP; series mostly up to 10 µM.
Chain of Dual specificity protein kinase CLK1 (Homo sapiens) (P49759 whole entry, looked up, canonical isoform): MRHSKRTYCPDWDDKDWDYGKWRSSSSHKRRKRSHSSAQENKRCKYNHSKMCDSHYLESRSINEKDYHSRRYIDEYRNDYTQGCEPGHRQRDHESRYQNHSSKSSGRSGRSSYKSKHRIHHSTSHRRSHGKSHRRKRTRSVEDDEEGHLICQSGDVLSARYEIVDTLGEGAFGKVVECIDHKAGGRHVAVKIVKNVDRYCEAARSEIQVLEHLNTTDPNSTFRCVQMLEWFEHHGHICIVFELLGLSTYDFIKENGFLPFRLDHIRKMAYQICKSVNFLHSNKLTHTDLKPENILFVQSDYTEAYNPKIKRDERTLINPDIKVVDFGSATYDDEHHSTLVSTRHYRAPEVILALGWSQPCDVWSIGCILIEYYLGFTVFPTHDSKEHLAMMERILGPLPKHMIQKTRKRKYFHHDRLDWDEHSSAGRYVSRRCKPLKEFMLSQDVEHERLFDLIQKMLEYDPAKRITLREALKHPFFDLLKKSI
From the text: Alternative splicing of pre-mRNAs plays a major role in the regulation of eukaryotic gene expression. Alternative splicing is now thought to be one of the primary reasons for the complexity of higher organisms leading to an average of three protein isoforms per gene. Aberrant splicing can lead to a number of diseases and is known to play a role in rare genetic diseases such as progeria syndrome. Hutchinson-Gilford Progeria Syndrome (HGPS) is a pediatric premature aging disease caused by a spontaneous mutation in the lamin A/C (LMNA) gene due to a single point mutation in the lamin A gene effecting 1 in 4 million people. To identify both specific splicing modulators of the lamin A gene as well as general splicing modulators, a cell-based HTS assay was developed using a minigene reporter system (AIDs, 1459 & 1487). […] This AID summarizes the characterization of lead compounds in Clk1. NIH Molecular Libraries Probe Production Centers Network [MLPCN] NIH Chemical Genomics Center [NCGC] MLPCN Grant: MH084827 Assay Submitter (PI): Tom Misteli
Compound IC50s were determined at Reaction Biology (http://www.reactionbiology.com) with ten concentration points starting at 10 uM in the assay using a 3-fold dilution series. The control compound staurosporine was also tested in the 10-dose IC50 mode with the same 3-fold serial dilution, again starting at 10 uM. All kinase reactions were performed using 10 uM ATP in the assay. 100% activity was taken from kinase reactions with DMSO alone (the vehicle used for compound stock solutions).

Potency, active:
FC(F)(F)c1cccc(Nc2nccc(-c3ccc4c(c3)OCO4)n2)c1 33.6 nM
Brc1ccc(CNc2nccc(-c3ccc4c(c3)OCO4)n2)cc1Br 24.1 nM
c1nc(NCC2CCCO2)c2cc(-c3ccc4c(c3)OCO4)ccc2n1 (stereo not drawn) 52.8 nM
Clc1ccc(CNc2nccc(-c3ccc4c(c3)OCO4)n2)cc1Cl 8.3 nM
c1cncc(CNc2nccc(-c3ccc4c(c3)OCO4)n2)c1 11.3 nM
Cc1nc(CN(C)c2ncnc3ccc(-c4ccc5[nH]ncc5c4)cc23)cs1 47.5 nM
Clc1cc(Cl)cc(CNc2nccc(-c3ccc4c(c3)OCO4)n2)c1 1.9 nM
Cc1nc(CN(C)c2ncnc3ccc(-c4ccc5c(c4)OCO5)cc23)cs1 9.3 nM
Cc1nc(CNc2ncnc3ccc(-c4ccc5c(c4)OCO5)cc23)cs1 30.4 nM
COc1ccc(-c2ccnc(NCc3ccc(Cl)c(Cl)c3)n2)cc1 76.5 nM
Cc1c(-c2ccnc(NCc3cccnc3)n2)sc(=O)n1C 44.9 nM
Clc1ccc(Nc2nccc(-c3ccc4c(c3)OCO4)n2)cc1 1260 nM
Clc1cc(Cl)cc(CNc2ncncc2-c2ccc3c(c2)OCO3)c1 68.4 nM
Clc1ccc(CNc2nccc(-c3ccc4[nH]ncc4c3)n2)cc1Cl 41.5 nM
c1cc(-c2ccc3c(c2)OCO3)nc(Nc2ccc3c(c2)OCO3)n1 180 nM
FC(F)(F)c1cc(Br)cc(Nc2nccc(-c3ccc4c(c3)OCO4)n2)c1 102 nM
COc1cccc(-c2ccnc(NCc3ccc(Cl)c(Cl)c3)n2)c1 5460 nM
c1cncc(CNc2ccnc(-c3ccc4cn[nH]c4c3)n2)c1 1600 nM
c1cncc(CNc2nccc(-c3ccc4[nH]ncc4c3)n2)c1 72.8 nM
Clc1ccc(CNc2ncncc2-c2ccc3c(c2)OCO3)cc1Cl 626 nM
Clc1ccc(CNc2ccnc(-c3ccc4[nH]ncc4c3)n2)cc1Cl 1780 nM
Clc1ccc(CNc2nccc(-c3ccc4cn[nH]c4c3)n2)cc1Cl 183 nM
O=[N+]([O-])c1cc(Nc2nccc(-c3ccc4c(c3)OCO4)n2)cc(C(F)(F)F)c1 32.3 nM
Cc1c(-c2ccnc(NCc3ccc(Cl)cc3)n2)sc(=O)n1C 74.8 nM
c1cncc(CNc2ncncc2-c2ccc3c(c2)OCO3)c1 4800 nM
c1cncc(CNc2ccnc(-c3ccc4[nH]ncc4c3)n2)c1 964 nM
Brc1cc(Br)cc(CNc2nccc(-c3ccc4c(c3)OCO4)n2)c1 13 nM
Clc1ccc(CNc2nccc(-c3ccc4c(c3)OCCO4)n2)cc1Cl 15.8 nM
COc1ccc(-c2ccnc(NCc3ccc(Cl)cc3)n2)cc1 277 nM
Clc1ccc(CNc2ncncc2-c2ccc3c(c2)OCO3)cc1 2370 nM

Potency, inactive:
Clc1ccc(CNc2ccnc(-c3ccc4c(c3)OCO4)n2)cc1Cl
COc1ccc(-c2ccnc(NCc3ccc(Cl)c(Cl)c3)n2)cc1OC
COc1cccc(-c2ccnc(NCc3ccc(Cl)cc3)n2)c1
